{
  "source": "PubChem BioAssay (NCI)",
  "note": "This is part of a sample that, as a whole, favours compounds with a hit. Of some 83,000 tested, about 20% had one in any assay.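 Single-dose data. Exposure time 48 hours. Values below 10 considered active.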 The source made the active and inactive calls.",
  "data": [
    {"system": "HL-60(TB) leukemia", "experiment": "NCI-60 one-dose screen, 48 h (100 = growth as untreated, 0 = no growth, -100 = all killed)", "settings": "10 µM unless noted", "values": [
      {"smiles": "Cc1[nH]c(C(=O)Nc2ccccc2OC2CCNC2)c(Cl)c1Cl", "note": "(stereo not given)", "growth": "90.6% (inactive)"},
      {"smiles": "O=C1Nc2ccccc2/C1=C\\c1cccc(/C=C2/C(=O)Nc3ccccc32)n1", "growth": "-48.6% (active)"},
      {"smiles": "CCN1CCN(C(=O)[C@]23CC[C@@H](C)[C@H](C)[C@@H]2C2=CC[C@@H]4[C@@]5(C)CCC(=O)C(C)(C)[C@@H]5CC[C@@]4(C)[C@]2(C)CC3)CC1", "growth": "-44.6% (active)"},
      {"smiles": "O=C1c2cc(S(=O)(=O)O)ccc2C(=O)c2c1cccc2[N+](=O)[O-]", "growth": "101% (inactive)"},
      {"smiles": "Cc1ccc(C(=O)c2ccc(CC(=O)N/N=C/c3ccc(O)cc3O)n2C)cc1", "growth": "4.48% (active)"},
      {"smiles": "CCn1c(SCC(=O)N/N=C(\\C)c2ccc(Cl)cc2)nc2c1c(=O)n(C)c(=O)n2C", "growth": "101% (inactive)"},
      {"smiles": "CC(=O)OCCC(C)CCC=C(C)C", "note": "(stereo not given)", "growth": "108% (inactive)"},
      {"smiles": "CC1=C(NCCN2CCCC2)C(=O)c2c(OCc3cccc(Cl)c3)cccc2C1=O", "growth": "94.1% (inactive)"},
      {"smiles": "COc1cc(Nc2ncnc(Nc3ccc4c(n3)NC(=O)C(C)(C)O4)n2)cc(OC)c1OC", "growth": "46.8% (inactive)"},
      {"smiles": "CN1CCN(CCOc2ccc(-c3cnc4c(-c5ccc(F)cc5)cnn4c3)cc2)CC1", "growth": "2.46% (active)"},
      {"smiles": "CCN(C(=O)Nc1ccccc1Cl)c1ccccc1", "growth": "113% (inactive)"},
      {"smiles": "COc1ccc(C(=O)NNc2nc(Cl)nc(N3CCN(C(c4ccccc4)c4ccccc4)CC3)n2)cc1", "growth": "21.3% (inactive)"},
      {"smiles": "N=C(N)Sc1cccc[n+]1[O-]", "growth": "27.8% (inactive)"},
      {"smiles": "O=C(Nc1nc(-c2ccccc2)cs1)c1cc(-c2ccc(Br)cc2)nc2ccccc12", "growth": "31.5% (inactive)"},
      {"smiles": "O=C(Nc1cccnc1Nc1ccc(Cl)cc1)c1cn(Cc2cccc(Oc3ccccc3)c2)nn1", "growth": "12.9% (inactive)"},
      {"smiles": "CC1=C([Se]CC(OC(=O)[C@@H](CSSC(C)(C)C)NC(=O)OC(C)(C)C)C(=O)NC(C)(C)C)C(=O)c2ccccc2C1=O", "note": "(stereo not given in full)", "growth": "-2.66% (active)"},
      {"smiles": "c1ccc([Se]CCCN2CCN(CCC[Se]c3ccccc3)CC2)cc1", "growth": "105% (inactive)"},
      {"smiles": "CN1C(=O)N(C)C2C1NC(=S)N2/N=C/C=C/c1ccccc1[N+](=O)[O-]", "note": "(stereo not given)", "growth": "-34.9% (active)"},
      {"smiles": "Cc1[nH]c(N=Nc2ccccc2)nc1N=Nc1ccccc1", "growth": "8.83% (active)"},
      {"smiles": "COc1cccc(NC(=O)c2sc3nc4c(cc3c2N)CCCC4)c1", "growth": "5.68% (active)"},
      {"smiles": "c1cc2cccc3c4cccc5cccc(c(c1)c23)c54", "growth": "109% (inactive)"},
      {"smiles": "Cc1ccc(/C=C2\\Oc3ccc(O)c(O)c3C2=O)cc1", "growth": "14.7% (inactive)"},
      {"smiles": "Clc1ccc(Cc2nc3ccccc3s2)cc1", "growth": "98.6% (inactive)"},
      {"smiles": "COc1ccc(/C=N/C2=NNC(C)(c3ccccc3O)N2C(Cc2c[nH]c3ccccc23)C(=O)O)cc1", "note": "(stereo not given)", "growth": "-21.9% (active)"},
      {"smiles": "c1cnc2nc3c(cc2c1)oc1ccccc13", "growth": "96.4% (inactive)"},
      {"smiles": "Cc1cccc(NC(=O)Nc2ccc(-n3cnc4cc(-c5ccc(O)cc5)ccc43)cc2)c1", "growth": "8.69% (active)"},
      {"smiles": "O=C(NC[C@H](O)CO)c1ccncc1Nc1ccc(I)cc1F", "growth": "24.2% (inactive)"},
      {"smiles": "S=C1SCC(c2ccccc2)S1", "note": "(stereo not given)", "growth": "108% (inactive)"},
      {"smiles": "COc1ccc(-c2cc(-c3c(C)oc4cc5occc5c(OC)c4c3=O)nc(N)c2C#N)cc1OC", "growth": "57.9% (inactive)"},
      {"smiles": "O=C(Nc1cccc(Oc2nnc(Cl)c3ccccc23)c1)Nc1ccc(Cl)c(C(F)(F)F)c1", "growth": "-16.7% (active)"},
      {"smiles": "CCCc1cc(NC)nc(S(=O)(=O)CC)n1", "growth": "127% (inactive)"},
      {"smiles": "C[n+]1c(/C=C\\C=C\\N2CCCCC2)sc2ccccc21", "growth": "-37.3% (active)"},
      {"smiles": "CC(C)c1nc(N(C)S(C)(=O)=O)nc(-c2ccc(F)cc2)c1/C=C/[C@@H](O)C[C@@H](O)CC(=O)O", "growth": "114% (inactive)"},
      {"smiles": "Cc1c(O)cccc1O", "growth": "110% (inactive)"},
      {"smiles": "CCNC(=O)Oc1ccc(/C(=C(\\C)c2ccccc2)c2ccc(OCCCN(C)C)cc2)cc1", "growth": "53.2% (inactive)"},
      {"smiles": "COc1ccccc1CNc1c2ccccc2nc2ccccc12", "growth": "44.8% (inactive)"},
      {"smiles": "Nc1ccccc1-c1ccc(-c2ccc(Cl)cc2)c2c1[nH]c1ccccc12", "growth": "70.9% (inactive)"},
      {"smiles": "O=C1NC(=O)C(c2ccccc2)(c2ccccc2)N1Cc1cn(-c2c3ccccc3nc3ccccc23)nn1", "growth": "73.3% (inactive)"},
      {"smiles": "O=c1n(Cc2ccc3ccccc3c2)ccn1Cc1ccc2ccccc2c1", "growth": "103% (inactive)"},
      {"smiles": "COc1cccc(/C=C2\\Oc3cc(OCCCN4CCCC4)ccc3C2=O)c1OC", "growth": "96.3% (inactive)"}
    ]}
  ]
}
